Screening results from PubChem BioAssay.
CCHFV vOTU inh: CCHFV vOTU protease inhibitors, primary screen, biochemical, Pep-AMC substrate, fluorescence; Crimean-Congo hemorrhagic fever virus L polyprotein viral ovarian tumor (vOTU) protease …; inhibition, % at 11.5 µM; actives 0.55% (n = 370,000); AID 651958, 2012; in the data active = inhibition above about 30%; note: 0% = vehicle wells with enzyme and 100% = no enzyme wells
ugtP null kill: growth inhibition of ugtP-null S. aureus, primary screen, RN4220 ugtP deletion, OD600. 16 h. growth inhibition, % (test concentration not listed). actives 0.54% (n = 330,000). AID 1259309, 2017; in the data active = growth inhibition above about 68%;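 note: plate controls were untreated wells for no effect and antibiotic for full effect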
RN4220 kill: growth inhibition of S. aureus RN4220, primary screen, OD600; 16 h; inhibition, % (test concentration not listed); actives 0.33% (n = 330,000); AID 1259311, 2017; in the data active = inhibition above about 85%;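 note: plate controls were untreated cells for no effect and reference antibiotic for full effect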
BJeLR lethal: MLPCN primary cell-based screen for lethality selective to Ras in HRASV12 cells; BJeLR (HRASV12) viability, CellTiter-Glo ATP luminescence, 48 h; inhibition, % (concentration not given with the values); actives 0.17% (n = 300,000); in the data active = inhibition above about 50%
Mtb hypoxia inh: PubChem AID 1159583 | fluorescence inhibition, % (no concentration beside the values) | M. tuberculosis hypoxia-regulated fluorescent reporter, fluorescence | actives 0.1% (n = 300,000); in the data active = fluorescence inhibition mostly above about 23%, no sharp cut-off; inactive = mostly below about 17%
RecA intein inh: Mtb RecA intein splicing inhibitors, primary screen, biochemical, fluorescence, HTS; Protein RecA (Mycobacterium tuberculosis (strain ATCC 25618 / H37Rv)), P9WHJ3; cell-free RecA intein splicing; inhibition, % (no concentration beside the values); actives 0.75% (n = 290,000); AID 2221, 2009; in the data active = inhibition above about 30%;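 note: 0% = vehicle wells and 100% = reference inhibitor control wells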
Target sequence (P9WHJ3 whole entry, looked up): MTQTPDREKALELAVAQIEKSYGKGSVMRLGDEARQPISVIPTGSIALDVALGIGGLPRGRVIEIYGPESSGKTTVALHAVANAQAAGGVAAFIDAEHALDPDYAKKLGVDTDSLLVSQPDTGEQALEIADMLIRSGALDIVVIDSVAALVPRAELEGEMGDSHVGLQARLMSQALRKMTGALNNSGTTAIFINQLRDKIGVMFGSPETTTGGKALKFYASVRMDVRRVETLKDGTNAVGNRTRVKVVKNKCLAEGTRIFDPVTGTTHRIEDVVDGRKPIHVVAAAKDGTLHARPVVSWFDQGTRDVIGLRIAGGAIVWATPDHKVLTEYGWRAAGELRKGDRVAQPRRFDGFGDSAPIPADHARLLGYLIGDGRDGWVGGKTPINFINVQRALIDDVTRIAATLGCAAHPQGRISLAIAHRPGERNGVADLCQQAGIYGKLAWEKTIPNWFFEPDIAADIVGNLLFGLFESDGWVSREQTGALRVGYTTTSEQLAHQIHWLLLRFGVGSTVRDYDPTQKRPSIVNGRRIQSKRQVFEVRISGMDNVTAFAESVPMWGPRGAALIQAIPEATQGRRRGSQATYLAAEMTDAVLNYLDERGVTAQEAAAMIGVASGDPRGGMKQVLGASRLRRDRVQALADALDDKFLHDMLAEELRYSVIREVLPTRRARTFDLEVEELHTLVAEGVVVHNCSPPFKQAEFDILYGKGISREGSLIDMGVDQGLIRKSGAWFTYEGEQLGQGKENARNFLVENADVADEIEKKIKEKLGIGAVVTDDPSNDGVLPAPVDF
The depositor's hits bear a star; / = no result given. This is a sample that favours compounds with a hit; in the whole collection about 1.6% have one here.

SMILES | CCHFV vOTU inh | ugtP null kill | RN4220 kill | BJeLR lethal | Mtb hypoxia inh | RecA intein inh
CCCSc1cc(N2CCCC2)nc(-c2ccccc2)n1 | 10.5 | 27.4 | -0.6 | 9.2 | 0.2 | -0.4
Cc1ccc(CS(=O)Cc2ccc(C(=O)N3CCN(c4cccc(C)c4C)CC3)o2)cc1 (configuration not stated) | 17.2 | / | / | / | / | /
CN(C)c1nc(NN=Cc2ccccc2O)nc(Nc2ccc(F)cc2)n1 | / | 99.9* | 99.9* | / | -6.3 | /
COc1cccc(C(=O)N/N=C(/c2ccccc2)c2ccccn2)c1 | 7.7 | / | / | 87.8* | / | 0.7
CS(=O)(=O)c1ccc(CNC(=O)C2(C(F)(F)F)CC(=CCc3ccccc3)CCCO2)cc1 (configuration not stated) | / | -11.0 | 4.5 | / | -6.2 | /
CC(=O)N(C(C)=O)c1ccc2nc(C)[nH]c(=O)c2c1 | 10.6 | 5.6 | 8.6 | 7.8 | 10.9 | -2.8
CCCCCCc1ccc(N2CC(CCCCC)C(CC(=O)NCc3ccccc3)C2=O)cc1 (configuration not stated) | / | -25.2 | -4.9 | / | 7.6 | /
CC(C)(C)C(=O)OCOC(=O)C1N2C(=O)C(N=CN3CCCCCC3)C2SC1(C)C (configuration not stated) | / | -3.5 | 1.3 | / | -0.5 | /
CC1CN(C(C)CO)C(=O)c2cccc(NC(=O)C3CCCCC3)c2OC1CN(C)S(C)(=O)=O (configuration not stated) | / | 5.8 | 4.6 | / | 17.4 | /
CCCCCn1c2c(c(=N)c3ccccc31)CCC2 | -0.7 | 4.9 | 3.4 | 1.7 | 4.8 | 2.4
O=C(C=Cc1cccs1)N1CCC2(CC1)Oc1ccc(Cl)cc1C(=O)C21CC(c2ccc(Cl)cc2)=NO1 (configuration not stated) | / | -4.9 | 1.7 | / | 4.5 | /
CC(C)OC(=O)c1ccc(S(N)(=O)=O)o1 | 11.5 | 0.3 | 1.8 | 2.1 | 5.8 | 0.4
Cn1nnnc1SCC1=C(C(=O)O)N2C(=O)C(NC(=O)C3CC3c3ccccc3)C2SC1 (configuration not stated) | 9.7 | 99.6* | 100.2* | 0.5 | / | -1.5
COC(=O)C1=C(c2ccc(S(C)(=O)=O)cc2)CC2CCC1N2C(=O)NCCS(C)=O (configuration not stated) | / | -1.7 | 7.0 | / | 10.9 | /
CCOc1ccc(C=NNc2ccc(S(=O)(=O)Nc3ccccc3C(=O)O)cc2[N+](=O)[O-])cc1 | / | 91.2* | -5.8 | / | 13.5 | /
O=C(O)c1ccccc1NS(=O)(=O)c1ccc(NN=Cc2ccccc2F)c([N+](=O)[O-])c1 | 16.9 | 91.9* | 5.0 | / | 6.2 | /
Cc1ccc(NC(=S)/C(=C(\[O-])c2ccc(F)cc2)[n+]2ccccc2)cc1 | -0.1 | 7.2 | 3.9 | 5.7 | -1.4 | 30.3*
CCCCNC(=O)c1nc(C2CCN(S(=O)(=O)c3ccc(Cl)cc3)CC2)oc1-c1ccccc1 | -7.7 | / | / | / | / | /
CN1CCN(C(=O)CCCN2C(=O)/C(=C/c3cccc(Br)c3)SC2=S)CC1 | 13.9 | -4.2 | -0.9 | 90.0* | -1.3 | 16.1
CC1CN(C(C)CO)C(=O)c2cccc(NC(=O)NC3CCCCC3)c2OC1CN(C)S(=O)(=O)c1ccccc1 (configuration not stated) | / | 2.4 | 3.3 | / | 9.0 | /
O=S(=O)(O)c1cccc(N=Nc2c(O)ccc3ccccc23)c1 | 9.1 | -6.4 | 0.9 | -6.9 | 35.8* | -0.9
O=C(C=Cc1cn(-c2ccccc2)nc1-c1ccc2c(c1)OCCO2)NCCO | / | -1.5 | 4.6 | / | 0.4 | /
CCOC(=O)/C(C#N)=C1/C=C(C)NC(c2ccccc2O)=N1 | 0.0 | 83.2* | 80.8 | 12.8 | 14.2 | 2.6
CC(C)(C)c1ccc(C(=O)OC/C(O)=C(\C#N)c2nc3ccccc3s2)cc1 | 11.5 | 85.1* | 78.1 | -3.0 | -2.3 | 4.0
O=C(NC(=Cc1ccc([N+](=O)[O-])cc1)C(=O)N1CCCCC1)c1ccccc1 | / | -3.3 | 2.8 | / | 3.5 | /
O=C(Nc1ccccc1)C(Cl)C(=O)c1ccccc1 (configuration not stated) | -10.6 | 91.6* | 63.9 | -16.3 | 10.3 | /
COc1ccc(Cc2nnc(SCC(=O)Nc3ccc(C)cc3)n(N)c2=O)cc1 | 29.9* | -0.6 | -3.1 | 4.9 | -9.1 | -0.3
C=COC(=O)CSc1snc(SCC(=O)OC)c1C#N | 4.3 | 5.4 | 5.6 | -5.7 | / | 33.2*
